# From PubChem BioAssay (NCATS)
# Results filed as inconclusive are left out. A number with no mark means an inactive call. The call rests on the fitted dose curve; in most records, active means well fitted curve in the direction sought with a large enough effect; inconclusive means small, poorly fitted or top-dose-only effect, or another doubt; inactive means no such curve, though single readings can be large; an effect the other way counts as inactive or inconclusive.
# Assay: qHTS to identify inhibitors of the type 1 interferon - major histocompatibility complex class I in skeletal muscle: primary screen against the NCATS Pharmaceutical Collection (AID 1347407);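 further: luminescence of HiBiT knocked into endogenous HLA-B as interferon-induced MHC class I level; on the % scale 0 is the no-effect control and ±100 the full control effect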
# Conditions: human skeletal muscle cells, IFN-b-induced MHC-I HiBiT luminescence, 24 h; series mostly up to 45.9 µM; activity change, negative = inhibition: at the top concentration
# Method in brief: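 Compounds […] were added to CRISPR-engineered HLA-B-HiBiT C25cl48 human myoblasts with 4.0 ng/ml IFN-beta. After 24 hrs at 37 C, cells were lysed and HiBiT luminescence measured.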
row,Compound,"activity change, negative = inhibition"
1,Cc1cc2c(s1)Nc1ccccc1N=C2N1CCN(C)CC1,-0.989%
2,Cc1ncc([N+](=O)[O-])n1CC(C)O (stereo unspecified),7.59%
3,O=C(c1ccccc1)c1ccc2n1CCC2C(=O)O (stereo unspecified),-5.8%
4,Cc1nccn1CC1CCc2c(c3ccccc3n2C)C1=O (stereo unspecified),-9.21%
5,CCCOc1ccc2nc(NC(=O)OC)[nH]c2c1,-19.8%
6,N=C(N)c1ccc2cc(OC(=O)c3ccc(N=C(N)N)cc3)ccc2c1,0.469%
7,COCCCOc1ccnc(CS(=O)c2nc3ccccc3[nH]2)c1C (stereo unspecified),-18.5%
8,CCCCc1ccc2nc(NC(=O)OC)[nH]c2c1,-23.8%
9,CCCc1cc(=O)[nH]c(=S)[nH]1,1.21%
10,COC1=C(OC)C(=O)C(CCCCCCCCCCO)=C(C)C1=O,-6.78%
11,CCC1=C(C)CN(C(=O)NCCc2ccc(S(=O)(=O)NC(=O)NC3CCC(C)CC3)cc2)C1=O (stereo unspecified),20.2%
12,CCC[C@@H]1C[C@@H](C(=O)N[C@@H]([C@H]2O[C@H](SC)[C@H](O)[C@@H](O)[C@H]2O)[C@@H](C)O)N(C)C1,-22.9%
13,Cc1cc(=O)c2c(O)c3c(O)cc(=O)c4c3c3c(cc(O)c1c23)C(C)(C)C=4O,-17.9% [at 19 µM]
14,N=C(N=C(N)N)N1CCOCC1,-2.19%
15,N[C@@H](Cc1cc(I)c(Oc2cc(I)c(O)c(I)c2)c(I)c1)C(=O)O,0.187%
16,Cc1c(C(=O)NN2CCCCC2)nn(-c2ccc(Cl)cc2Cl)c1-c1ccc(Cl)cc1,-6.97%
17,Cc1nc(-c2ccc(OCC(C)C)c(C#N)c2)sc1C(=O)O,-2.11%
18,CC(C)c1ccc2oc3nc(N)c(C(=O)O)cc3c(=O)c2c1,0.589%
19,Nc1cccc2c1CN(C1CCC(=O)NC1=O)C2=O (stereo unspecified),-0.862%

row,Compound,"activity change, negative = inhibition"
1,CCOC(=O)c1c(C)n(C)c2ccc(O)cc12,0.105%
2,O=C(OC1C[C@H]2CC[C@@H](C1)[N+]21CCCC1)C(O)(c1ccccc1)c1ccccc1 (stereo partly specified),8.94%
3,Cn1c(NCCN(CCO)CCCc2ccc([N+](=O)[O-])cc2)cc(=O)n(C)c1=O,-0.474%
4,Cc1cc(C2CCCCC2)n(O)c(=O)c1,-3.66%
5,CC(C)[C@H](N)C(=O)OCCOCn1cnc2c(=O)[nH]c(N)nc21,14.9%
6,Cc1nc2n(c(=O)c1CCN1CCC(c3noc4cc(F)ccc34)CC1)CCCC2,-17.7%
7,Cc1ccc(C(=O)c2cc(O)c(O)c([N+](=O)[O-])c2)cc1,-26.3%
8,COc1c2occc2cc2ccc(=O)oc12,-6.01%
9,CC1=C(C(=O)O)N2C(=O)[C@@H](NC(=O)[C@H](N)C3=CCC=CC3)[C@H]2SC1,-3.86%
10,Cc1cccc(C)c1OCC(=O)N[C@@H](Cc1ccccc1)[C@@H](O)C[C@H](Cc1ccccc1)NC(=O)[C@H](C(C)C)N1CCCNC1=O,-4.33%
11,CCN(CCO)CCCC(C)Nc1ccnc2cc(Cl)ccc12 (stereo unspecified),-5.56% [at 3.83 µM]
12,Clc1ccc(C(Cn2ccnc2)OCc2c(Cl)cccc2Cl)c(Cl)c1 (stereo unspecified),-1.96%
13,COc1cc(OC)c(C(=O)CCCN2CCCC2)c(OC)c1,2.01%
14,O=C(NC(Cc1cc(=O)[nH]c2ccccc12)C(=O)O)c1ccc(Cl)cc1 (stereo unspecified),2.68%
15,NNc1nncc2ccccc12,0.358% [at 19 µM]
16,COc1cc2nc(N3CCN(C(=O)C4CCCO4)CC3)nc(N)c2cc1OC (stereo unspecified),-17.7%
17,CCC(C)(Oc1ccc(C2(c3ccc(OC(C)(CC)C(=O)O)cc3)CCCCC2)cc1)C(=O)O (stereo unspecified),3.77%
18,S=c1nc[nH]c2nc[nH]c12,-10.5%

# Assay: qHTS to identify inhibitors of the type 1 interferon - major histocompatibility complex class I in skeletal muscle: primary screen against the NCATS Mechanism Interrogation Plate v5.0 (MIPE) Libary (AID 1347411);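 further: plate controls were vehicle for no effect and reference inhibitor for full effect; nearly all actives have a fitted effect of over 65% in size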
# Conditions: iHSKM cells + IFN-b, HiBiT-tagged MHC-I luminescence, 24 h; series mostly up to 45.8 µM; activity change, negative = inhibition: at the top concentration
# Method in brief: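 Luminescence from CRISPR HiBit-tagged endogenous HLA-B in human myoblasts reported MHC class I level after 24 h of IFN-beta (4 ng/ml) plus compound. Compounds ran as 11-point 1:3 series, top 46 uM final.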
row,Compound,"activity change, negative = inhibition"
1,Cc1cc2c(s1)Nc1ccccc1N=C2N1CCN(C)CC1,17.7%
2,Cc1ncc([N+](=O)[O-])n1CC(C)O (stereo unspecified),-9.42%
3,O=C(c1ccccc1)c1ccc2n1CCC2C(=O)O (stereo unspecified),-3.14%
4,N=C(N)c1ccc2cc(OC(=O)c3ccc(N=C(N)N)cc3)ccc2c1,-1%
5,CCCc1cc(=O)[nH]c(=S)[nH]1,-4.57%
6,COC1=C(OC)C(=O)C(CCCCCCCCCCO)=C(C)C1=O,-29.9%
7,CCC1=C(C)CN(C(=O)NCCc2ccc(S(=O)(=O)NC(=O)NC3CCC(C)CC3)cc2)C1=O (stereo unspecified),-6.43%
8,N[C@@H](Cc1cc(I)c(Oc2cc(I)c(O)c(I)c2)c(I)c1)C(=O)O,-5.67%
9,Cc1nc(-c2ccc(OCC(C)C)c(C#N)c2)sc1C(=O)O,-20.9%
10,CCOC(=O)c1c(C)n(C)c2ccc(O)cc12,-14.1%
11,Cn1c(NCCN(CCO)CCCc2ccc([N+](=O)[O-])cc2)cc(=O)n(C)c1=O,-7.33%
12,CC(C)[C@H](N)C(=O)OCCOCn1cnc2c(=O)[nH]c(N)nc21,-1.9%
13,COc1c2occc2cc2ccc(=O)oc12,-8.73%
14,CCN(CCO)CCCC(C)Nc1ccnc2cc(Cl)ccc12 (stereo unspecified),7.97% [at 5.1 µM]
15,Clc1ccc(C(Cn2ccnc2)OCc2c(Cl)cccc2Cl)c(Cl)c1 (stereo unspecified),-23%
16,COc1cc(OC)c(C(=O)CCCN2CCCC2)c(OC)c1,3.43%
17,O=C(NC(Cc1cc(=O)[nH]c2ccccc12)C(=O)O)c1ccc(Cl)cc1 (stereo unspecified),0.725%
18,CCC(C)(Oc1ccc(C2(c3ccc(OC(C)(CC)C(=O)O)cc3)CCCCC2)cc1)C(=O)O (stereo unspecified),7.02%
19,S=c1nc[nH]c2nc[nH]c12,-2.71%
